C diff growth = inhibitors of Clostridium difficile growth; Clostridium difficile clinical isolate growth, OD600, 24 h; active compounds read low; growth activity, negative = inhibition, % at 16 µg/mL (by protocol); AID 1259249; 0.25% of 86,000 active;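 active means mean growth activity at or below -80% and every replicate also at or below -80%; inconclusive means mean at or below -80% but some replicate above -80%; inactive means mean growth activity above -80%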;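 further: 0% = DMSO wells and -100% = levofloxacin 16 µg/mL wells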
Tcruzi prolif = T. cruzi proliferation inhibition; inhibition, % at 8.34 µM; T. cruzi beta-gal in NIH3T3, GalScreen luminescence, 90 h; AID 624255; 5.9% of 77,000 active;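 active means mean inhibition above about 93%, with at least 55% of replicates each passing it, limit read from the data, passing the limit was not always enough; inconclusive means only one of those two conditions holds; inactive means neither condition holds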
Pf Dd2 growth = P. falciparum Dd2 growth inhibition; activity change, % at 10 µM; 2.3% of 94,000 active; AID 1159554; SYBR Green, 72 h; active compounds read low; in the data active means activity change below about -80%; inconclusive means no clear call, values can overlap the other calls
The depositor's hits bear a star; ? = inconclusive; / = no result given. Hits are enriched below; roughly 6.7% of the tested compounds scored in any of these assays.

SMILES | C diff growth | Tcruzi prolif | Pf Dd2 growth
CO[C@H]1CN(C)C(=O)c2cc(NC(=O)Cc3ccccc3)ccc2OC[C@H](C)NC[C@H]1C | / | 7.6 | 4.2
COCC#Cc1cnc2c(c1)C(=O)N([C@H](C)CO)C[C@H](C)[C@H](CN(C)C(=O)Cc1ccncc1)O2 | -2.2 | -25.7 | 23.0
COc1ccc(NC(=O)N(C)C[C@@H]2OCCCC[C@@H](C)Oc3ccc(NC(=O)Nc4ccc(F)cc4)cc3C(=O)N([C@H](C)CO)C[C@@H]2C)cc1 | 1.9 | -18.2 | -54.0
COc1ccc(NC(=O)Nc2ccc3c(c2)C(=O)N([C@@H](C)CO)C[C@@H](C)[C@@H](CN(C)C(=O)Nc2ccc(C(F)(F)F)cc2)O3)cc1 | / | -159.6 | -41.7
CN(C)c1ccc2c(c1)[C@@H]1C[C@H](CC(=O)N3CCc4ccccc4C3)O[C@@H](CO)[C@@H]1O2 | -5.5 | 101.4* | ?
C[C@H](O)C#Cc1ccc([C@H]2[C@@H](CO)N3CCCCN(S(=O)(=O)c4ccccc4)C[C@@H]23)cc1 | -1.0 | 90.2 | -14.1
Cc1ccc(S(=O)(=O)Nc2ccc3c(c2)C(=O)N([C@H](C)CO)C[C@@H](C)[C@@H](CN(C)Cc2ccccc2)OCCCC[C@@H](C)O3)cc1 | 1.2 | 100.9 | -82.8*
O=C(C[C@H]1C[C@@H]2c3cc(NC(=O)NC4CCCCC4)ccc3O[C@@H]2[C@@H](CO)O1)NCc1ccccn1 | 7.8 | / | 12.5
COc1ccc(NC(=O)N(C)C[C@H]2OCCCC[C@@H](C)Oc3ccc(NC(=O)c4ccccc4)cc3C(=O)N([C@@H](C)CO)C[C@H]2C)cc1 | 0.2 | 90.8 | -61.7
CO[C@H]1CN(C)C(=O)c2cc(NC(=O)NC(C)C)ccc2OC[C@H](C)N(C)C[C@@H]1C | -2.9 | -22.1 | 22.9
Cc1cc(C(=O)Nc2cccc3c2O[C@@H](CN(C)Cc2ccc(C(=O)O)cc2)[C@@H](C)CN([C@H](C)CO)C3=O)n(C)n1 | -1.5 | / | 8.7
C[C@@H]1CN([C@@H](C)CO)C(=O)Cc2cc(NC(=O)c3ccncc3)ccc2O[C@@H]1CN(C)Cc1ccc(C(=O)Nc2ccccc2N)cc1 | 6.9 | / | -85.0*
C[C@H](CO)N1C[C@H](C)[C@H](CN(C)Cc2ccccc2)OCc2ccccc2-c2ccccc2C1=O | / | 31.5 | -14.9
C[C@H](O)C#Cc1cnc2c(c1)C(=O)N([C@@H](C)CO)C[C@H](C)[C@@H](CN(C)C(=O)Cc1ccccn1)O2 | -4.7 | -15.0 | 33.0
C[C@H]1CN([C@@H](C)CO)C(=O)c2cccc(NC(=O)Nc3ccc(F)cc3)c2O[C@@H]1CN(C)C | 5.8 | / | -1.8
COc1cccc(-c2ccc3c(c2)[C@@H]2[C@@H](CCN2Cc2ccccc2OC)[C@@H](CO)N3)c1 | -98.0* | -2.4 | -58.7
COc1cccc(S(=O)(=O)Nc2ccc3c(c2)OC[C@H](C)N(Cc2ccccc2F)C[C@@H](C)[C@@H](OC)CN(C)C3=O)c1 | / | 37.9 | -36.6
CC(C)C#Cc1ccc2c(c1)O[C@@H](CN(C)C(=O)c1ccccc1)[C@@H](C)CN([C@@H](C)CO)S2(=O)=O | 2.2 | 79.7 | -71.7
C[C@H]1CN([C@@H](C)CO)C(=O)c2cc(NC(=O)C3CCCCC3)ccc2O[C@H]1CN(C)Cc1ccc(C(F)(F)F)cc1 | 8.0 | 15.5 | -5.3
C[C@H]1CN([C@@H](C)CO)C(=O)c2cccc(NC(=O)CCCCCC(=O)Nc3ccccc3N)c2O[C@@H]1CN(C)CC1CC1 | -16.8 | / | -77.9
COc1cccc(S(=O)(=O)Nc2ccc3c(c2)[C@H]2C[C@H](CC(=O)NCc4cccc(F)c4)O[C@H](CO)[C@H]2O3)c1 | -4.5 | 58.3 | -32.1
COc1cccc(C#Cc2cnc3c(c2)C(=O)N([C@H](C)CO)C[C@H](C)[C@H](CN(C)C(=O)C2CC2)O3)c1 | / | 13.8 | -2.4
O=C(C[C@@H]1C[C@@H]2c3cc(NC(=O)NC4CCCCC4)ccc3O[C@@H]2[C@H](CO)O1)NCc1ccccc1 | / | 93.5 | -6.2
C[C@@H]1CN([C@@H](C)CO)C(=O)c2cc(C#Cc3ccccn3)cnc2O[C@@H]1CN(C)Cc1ccccc1 | 1.3 | 74.6 | -18.6
C[C@H](CO)N1C[C@H](C)[C@H](CN(C)C(=O)Nc2ccc(F)cc2)Oc2ccc(NC(=O)Cc3ccccc3)cc2C1=O | 7.3 | / | -2.2
SMILES | C diff growth | Tcruzi prolif | Pf Dd2 growth
Cc1ccc(-c2ccc(C3[C@@H]4CN(S(=O)(=O)c5cccc(C)c5)C[C@H]3N4)cc2)cc1 (stereo not given in full) | -94.9* | / | -42.5
Cc1noc(C)c1S(=O)(=O)N(C)C[C@H]1OCCCC[C@@H](C)Oc2ccc(NC(=O)CCCCCC(=O)Nc3ccccc3N)cc2C(=O)N([C@@H](C)CO)C[C@@H]1C | -2.9 | 32.8 | -81.2*
C[C@@H]1CN([C@H](C)CO)C(=O)c2cc(C#CCc3ccccc3)cnc2O[C@@H]1CN(C)CC1CCOCC1 | 1.3 | -130.0 | -56.5
COc1ccc2c3c(n(C)c2c1)[C@@H](CO)NCC31CCN(CC2CCCCC2)CC1 | -1.3 | / | -82.4*
C[C@@H]1CN([C@H](C)CO)C(=O)c2cccc(NC(=O)c3nc4ccccc4s3)c2O[C@@H]1CN(C)Cc1ccc(C(=O)Nc2ccccc2N)cc1 | / | 90.4 | -88.5*
C[C@H]1CN([C@@H](C)CO)C(=O)c2cc(C#CC(C)(C)O)cnc2O[C@H]1CN(C)C(=O)c1ccccc1F | -2.6 | 24.3 | 33.5
CCCN1C[C@H](C)[C@H](OC)CN(C)C(=O)c2ccc(NS(=O)(=O)c3cn(C)cn3)cc2OC[C@@H]1C | / | 28.1 | 44.3
CNC[C@H]1Oc2ncc(C#CC3CCCC3)cc2C(=O)N([C@@H](C)CO)C[C@H]1C | 0.8 | -18.9 | -41.6
C[C@@H]1CCCCO[C@H](CN(C)C(=O)Nc2ccccc2)[C@H](C)CN([C@@H](C)CO)C(=O)c2cc(NC(=O)c3ccncc3)ccc2O1 | -11.8 | 36.0 | -38.0
C[C@H](CO)N1C[C@H](C)[C@H](CN(C)S(=O)(=O)c2ccc(Cl)cc2)Oc2c(NS(=O)(=O)c3ccc(F)cc3)cccc2C1=O | -19.0 | 12.8 | -37.5
COc1cccc(C#Cc2ccc([C@H]3[C@@H](CO)N4C(=O)CN(C(=O)c5ccccc5)C[C@H]34)cc2)c1 | 1.1 | / | -88.7*
CCCN(C)C[C@@H]1Oc2ncc(C#Cc3ccc(OC)cc3)cc2C(=O)N([C@H](C)CO)C[C@@H]1C | 15.3 | / | -80.9*
CN(C)c1ccc2c(c1)[C@@H]1C[C@@H](CC(=O)NCc3ccc(Oc4ccccc4)cc3)O[C@@H](CO)[C@@H]1O2 | 5.9 | 127.2* | ?
CN(C)CC#Cc1ccc([C@@H]2[C@@H](CO)N3CCCCN(C(=O)Nc4ccccc4F)C[C@@H]23)cc1 | 4.5 | 34.0 | -41.9
C[C@@H]1CN([C@@H](C)CO)C(=O)c2c(c3ccccc3n2C)-c2ccccc2CO[C@H]1CN(C)C(=O)Cc1ccccc1 | -6.5 | 19.9 | -86.3*
CNC(=O)C[C@H]1CC[C@H]2[C@@H](COc3ccc(NC(=O)Nc4cccc(C)c4)cc3C(=O)N2C)O1 | -0.8 | 38.1 | -5.2
CN1c2ccc(-c3cccc(F)c3)cc2[C@@H]2[C@@H](CCN2C(=O)Cc2cccnc2)[C@@H]1CO | 1.6 | 73.1 | 8.0
C[C@H](CO)N1C[C@H](C)[C@@H](CN(C)S(=O)(=O)c2ccc(Cl)cc2)OCCCC[C@H](C)Oc2ccc(NS(=O)(=O)c3ccc(Cl)cc3)cc2C1=O | 3.8 | 87.0 | -28.5
C[C@@H]1CCCCO[C@@H](CN(C)C(=O)Nc2ccccc2)[C@@H](C)CN([C@H](C)CO)C(=O)c2cc(NC(=O)Nc3ccc(C(F)(F)F)cc3)ccc2O1 | -2.4 | / | 28.9

Screening data as filed in PubChem.
